GLP1R inv ag = inverse agonists of human GLP-1 receptor; 410,000 compounds, 1.6% hits; P43220; HEK293 GLP-1R CRE-luciferase, luminescence, 24 h; GLP-1R form is constitutively active; AID 624417; Potency, µM (doses to about 38.3 µM), for inactives: at the top dose activity change, negative = inhibition, usual class: inhibitors; note: % is set by controls: 0 for no effect and ±100 for the full control effect; nearly all actives have a fitted effect of over 55% in size
Target sequence (P43220 whole entry, looked up): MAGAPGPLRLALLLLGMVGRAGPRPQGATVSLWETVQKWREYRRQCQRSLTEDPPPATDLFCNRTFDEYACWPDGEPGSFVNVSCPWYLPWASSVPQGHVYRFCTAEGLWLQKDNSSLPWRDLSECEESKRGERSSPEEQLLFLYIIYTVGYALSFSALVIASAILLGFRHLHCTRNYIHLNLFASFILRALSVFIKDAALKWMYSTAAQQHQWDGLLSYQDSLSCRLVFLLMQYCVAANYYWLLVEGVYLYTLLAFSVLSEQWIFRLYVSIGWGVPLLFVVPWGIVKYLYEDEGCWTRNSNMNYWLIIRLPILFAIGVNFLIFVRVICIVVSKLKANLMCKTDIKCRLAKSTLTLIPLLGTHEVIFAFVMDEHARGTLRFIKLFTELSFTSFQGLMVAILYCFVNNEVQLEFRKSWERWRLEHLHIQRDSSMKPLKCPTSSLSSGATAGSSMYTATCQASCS
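Constitutively active GLP-1R drives a cAMP-responsive luciferase in stably transfected HEK293 cells; test compounds are added after overnight (12 h) attachment and left 24 hr, and signal loss in luminescence marks inhibition.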
GLP1R ag = GLP-1 receptor (human) agonism | HEK293 GLP-1R CRE-luciferase, luminescence, 4-6 h; cells express a hypersensitive GLP-1R form | Potency, µM (titrated, usually from 45.6 µM), for the others: top-dose activation, hits mostly activators | 380,000 compounds, 0.007% hits | AID 624172; note: % of control where 0% means no effect
HEK293 tox = cytotoxicity in counter-screen for GLP-1R inverse agonists; 410,000 compounds, 0.13% hits; HEK293 cAMP-luciferase reporter cells, luminescence, 24 h; Potency, µM (highest dose often 38.3 µM), inactives show top-dose activity change, negative = inhibition, actives largely listed as inhibitors;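 note: loss of luciferase light is scored as toxicity; % is set by controls: 0 for no effect and ±100 for the full control effect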
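Quantitative HTS format, 1536 wells, 200 cells/uL seeded. Compounds: 23 nL, 24 h, 37 °C. Detection: luciferase reagent, luminescence at 12 min RT; decreased signal taken as cytotoxic.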
Gal4-VP16 FLuc = inhibits Gal4-VP16 luciferase reporter, ROR gamma counter-screen; Drosophila S2 Gal4-VP16 UAS-luciferase, luminescence, 20 h; Potency, µM (top dose mostly 53.6 µM), inactives show at the highest dose activity, negative = inhibition, hits mostly inhibitors; 310,000 compounds, 3.5% hits; AID 2546;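 note: Gal4-VP16 expression switched on by copper sulfate through the metallothionein promoter; % is set by controls: 0 for no effect and ±100 for the full control effect; nearly all actives have a fitted effect of over 50% in size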
RORgamma inh = inhibitors of mouse ROR gamma transcriptional activity; Potency, µM (series often up to 53.6 µM), without a hit: at the highest dose activity change, negative = inhibition, actives largely listed as inhibitors; P51450; 310,000 compounds, 5.4% hits; Drosophila S2 Gal4-RORgamma UAS-luciferase reporter, 20 h; note: % is set by controls: 0 for no effect and ±100 for the full control effect; nearly all actives have a fitted effect of over 60% in size
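Schneider cells (Drosophila), stable Gal4 DBD–ROR gamma + UAS-luc; 1 hr cmpd preincubation; Cu2+ induction 700 uM final; 20 hr ambient; luminescence.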
Starred values were filed as active, the others as inactive; [ ] = dose if it differs, or a comment. Only some compounds are listed: those with a hit (about 5.9% of all), similar ones and a draw of the others. Calls come from the whole dose curve; as a rule, active = well fitted curve in the direction sought with a large enough effect; inconclusive = small, poorly fitted or top-dose-only effect, or another doubt; inactive = no such curve, though single readings can be large; an effect the other way counts as inactive or inconclusive. Potency is the fitted concentration of half-maximal effect.

`COc1ccc(CNc2ncncc2-c2ccc(N(C)C)cc2)c(OC)c1` gave Gal4-VP16 FLuc -1% and RORgamma inh -1%.
Screening CCOC(=O)[C@@H]1[C@H]2COc3cc(OC)ccc3[C@@H]2N2C(=O)N(c3ccc(Br)cc3)C(=O)[C@@]12C returned GLP1R inv ag inconclusive, GLP1R ag 2%, HEK293 tox 2%, Gal4-VP16 FLuc -3% and RORgamma inh 7.9µM*.
COc1ccc(S(=O)(=O)NCCc2sc(-c3cccc(C)c3)nc2C)cc1 was read as GLP1R inv ag -23%, GLP1R ag 12% and HEK293 tox -3%.
Screening c1cc(NC2CC2)nc(-c2ccoc2)n1 returned Gal4-VP16 FLuc -15% and RORgamma inh 4%.
For CCc1ccc(/C=N/NC(=O)c2cc(-c3ccccc3OC)nc3ccccc23)s1 the results were GLP1R inv ag 31%, GLP1R ag -5%, HEK293 tox 0%, Gal4-VP16 FLuc 4.5µM* and RORgamma inh 4µM*.
`C[C@H](C(=O)OCO/N=[N+](\[O-])N1CCCC1)c1cccc2ccccc12` gave Gal4-VP16 FLuc -2% and RORgamma inh 16%.
COCCOCCn1c(CCCO)nc2ccccc21 was read as GLP1R inv ag 10%, GLP1R ag -6%, HEK293 tox 0%, Gal4-VP16 FLuc 2% and RORgamma inh -24%.
`N#CC1=C(N)OC2=C(C(=O)CC(c3ccco3)C2)C1c1ccc(OCc2c(F)cccc2Cl)cc1` (centres undefined) gave GLP1R inv ag 10µM*, GLP1R ag -14%, HEK293 tox -2%, Gal4-VP16 FLuc -4% and RORgamma inh 16%.
Screening O=C1C(Nc2ccccc2)=CC(=O)c2ncccc21 returned Gal4-VP16 FLuc 4.5µM* and RORgamma inh 3.2µM*.
`COc1ccc(-n2nc(C#N)c(Cl)cc2=O)cc1` gave GLP1R inv ag inconclusive, GLP1R ag -8%, HEK293 tox inconclusive, Gal4-VP16 FLuc 13µM* and RORgamma inh 10µM*.
`C=C(C)C(O)/C=C/c1ccccc1OC` (centres undefined) gave Gal4-VP16 FLuc 0%[10 µM] and RORgamma inh 8%[10 µM].
For CC1CC(C)(C)NC(=S)N1CCCC(=O)Nc1ccc(Br)cc1 (centres undefined) the results were GLP1R inv ag 10µM*, GLP1R ag 5%, HEK293 tox 11µM*, Gal4-VP16 FLuc inconclusive and RORgamma inh 4µM*.
For CCOC(=O)CSC1=C(C#N)C(c2ccc(Cl)cc2)CC(=O)N1 (centres undefined) the results were GLP1R inv ag 8%, GLP1R ag -2%, HEK293 tox -7%, Gal4-VP16 FLuc -3% and RORgamma inh 3%.
`Cc1nn(-c2nc3ccccc3[nH]2)c(N)c1-c1ccc(Cl)cc1` gave GLP1R inv ag inconclusive, GLP1R ag -2%, HEK293 tox inconclusive, Gal4-VP16 FLuc 3.2µM* and RORgamma inh 1.3µM*.
`CCOc1ccccc1C(=O)Nc1cc(Cl)ccc1O` gave GLP1R inv ag 7.1µM*, GLP1R ag 0%, HEK293 tox inconclusive, Gal4-VP16 FLuc -10% and RORgamma inh inconclusive.
COc1cccc(OCc2cc(=O)n3c(-c4ccccc4)csc3n2)c1 was read as GLP1R inv ag 5% and HEK293 tox 0%.
Screening CCc1ccc(NC(=O)CN2C(=O)C3CCCN3c3ccc(S(=O)(=O)N(CC)CC)cc32)cc1 (centres undefined) returned GLP1R inv ag -6% and HEK293 tox 4%.
C/C(=N\NC(=O)c1ccc(NS(=O)(=O)c2cccs2)cc1)c1cccs1 was read as GLP1R inv ag 22%, GLP1R ag 1%, HEK293 tox 1%, Gal4-VP16 FLuc 9% and RORgamma inh inconclusive.
Screening CCN1C(=O)/C(=C2/C=Cc3cc(C)ccc3N2CC)N(C)C1=S returned GLP1R inv ag 0%, GLP1R ag -2%, HEK293 tox -18%, Gal4-VP16 FLuc inconclusive and RORgamma inh 13µM*.
O=C1C[C@H](c2ccc(-c3ccccc3)cc2)N1S(=O)(=O)c1ccccc1[N+](=O)[O-] was read as Gal4-VP16 FLuc -12% and RORgamma inh 11%.
For Cn1c(=O)cnc2cnc(OCc3ccccc3)nc21 the results were Gal4-VP16 FLuc 1% and RORgamma inh -8%.
Screening CC(C)N(CCn1c(=S)[nH]c2ccccc2c1=O)C(C)C returned GLP1R inv ag 13%, GLP1R ag -2%, HEK293 tox -18%, Gal4-VP16 FLuc -2% and RORgamma inh inconclusive.
COC(=O)c1ccc(OC)c(Cn2c(=O)n(-c3ccc(C)cc3)c(=O)c3c2cnn3C)c1 was read as GLP1R inv ag -17% and HEK293 tox 4%.
`COc1ccc(C(=O)O/N=C(\N)c2ccccc2)cc1` gave GLP1R inv ag inconclusive, GLP1R ag -4%, HEK293 tox -4%, Gal4-VP16 FLuc inconclusive and RORgamma inh inconclusive.
Cc1ccc(NCc2nnc3n2CCCCC3)cc1Cl was read as GLP1R inv ag 24%, GLP1R ag -1% and HEK293 tox 10%.
Screening COc1ccc2oc(=Nc3ccc(C(=O)O)cc3)c(C(=O)NCc3ccco3)cc2c1 returned GLP1R inv ag 1%, GLP1R ag -2%, HEK293 tox 20%, Gal4-VP16 FLuc 5% and RORgamma inh 12%.
For CCN1C(=O)[C@H]2[C@@H](c3ccc(-c4cccc(Cl)c4)c(OC)c3)N[C@@](Cc3ccccc3)(C(=O)OC)[C@H]2C1=O the results were GLP1R inv ag inconclusive, GLP1R ag -5% and HEK293 tox -1%.
For COc1ccccc1-c1nc(Nc2ccncc2)c2ccccc2n1 the results were Gal4-VP16 FLuc 9% and RORgamma inh -32%.
CCc1nnc(SC(CC)C(=O)Nc2ccc(OC)c(Cl)c2)c2cc3occc3n12 (centres undefined) was read as GLP1R inv ag 12% and HEK293 tox 5%.
For Cc1ccc(C)c(/C=N/NC(=S)NCCc2ccccc2)c1 the results were GLP1R inv ag inconclusive, GLP1R ag 0%, HEK293 tox inconclusive, Gal4-VP16 FLuc 7.9µM* and RORgamma inh 7.1µM*.
For O=C(CN1C(=O)c2ccccc2S1(=O)=O)c1ccccc1 the results were GLP1R inv ag inconclusive, GLP1R ag -23%, HEK293 tox -2%, Gal4-VP16 FLuc 14µM* and RORgamma inh 8.9µM*.
Screening OC(CNC1CCCCCC1)COc1cccc2ccccc12 (centres undefined) returned GLP1R inv ag 11µM*, GLP1R ag 5%, HEK293 tox inconclusive, Gal4-VP16 FLuc -6% and RORgamma inh -17%.
Screening N#Cc1ccc(Oc2cccc3cccnc23)c([N+](=O)[O-])c1 returned GLP1R inv ag 1%, GLP1R ag 27%, HEK293 tox 44%, Gal4-VP16 FLuc -14% and RORgamma inh 8%.
Screening N=C1/C(=C/c2cccn2Cc2ccc(Cl)cc2)C(=O)N=C2SC=CN12 returned GLP1R inv ag -7%, GLP1R ag 4%, HEK293 tox -6%, Gal4-VP16 FLuc 5µM* and RORgamma inh 4µM*.
